# The list is not random: actives were taken first. Their share in the collection is about 11%.
# IMPase Li cell: IMPase inhibition in cells with lithium potentiation. actives 0.35% (n = 210,000). AID 1457. CHO-M1 cells, IP1 TR-FRET (IP-One), carbachol + lithium. Potency, µM (highest dose often 59.4 µM), for inactives: top-dose activity, negative = IMPase inhibition, actives largely listed as inhibitors;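 further: IP1 builds up when IMPase is blocked and the TR-FRET signal falls; potency means the concentration at half of the fitted maximal effect; plate controls were basal vehicle for no effect and high inhibitor control for full effect; nearly all actives have a fitted effect of over 50% in size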
#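 CHO cells stably expressing M1 receptor (2000/well, cultured 16–30 h) treated 30 min at 37C with compound plus low lithium. Cytosolic IP1 by TR-FRET (665/620 ratio and 620 channel) after 10 min lysis; AC50 by Hill fit.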
# NPSR antagonist: antagonists of human neuropeptide S receptor cAMP signaling; actives 1% (n = 220,000); Potency, µM (doses to about 38.3 µM), for the others: at the highest dose activity change, negative = inhibition, most hits filed as inhibitors; CHO-NPSR cells, cAMP TR-FRET, antagonist mode; Q6W5P4; further: potency means the concentration at half of the fitted maximal effect; nearly all actives have a fitted effect of over 50% in size
# IMPase inh: cell-permeable inhibitors of inositol monophosphatase (IMPase) | CHO-M1 cells, IP1 accumulation, HTRF TR-FRET ratio | 120,000 tested, under 10 active | AID 901 | inhibition (IP1 accumulation), % at 46.1 µM; active means well fitted curve in the direction sought with a large enough effect in the signal ratio, not every such curve was filed as active; inconclusive means small, poorly fitted or top-dose-only effect, or a change in a side signal; inactive means no such curve, though single readings can be large or run the other way; the % refers to the signal ratio;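 further: cells stimulated with carbachol in lithium chloride buffer; plate controls were DMSO basal wells for no effect and reference inhibitor wells for full effect; higher means more IMPase inhibition seen as more IP1 and lower FRET ratio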
# Target sequence (P97697 whole entry, looked up): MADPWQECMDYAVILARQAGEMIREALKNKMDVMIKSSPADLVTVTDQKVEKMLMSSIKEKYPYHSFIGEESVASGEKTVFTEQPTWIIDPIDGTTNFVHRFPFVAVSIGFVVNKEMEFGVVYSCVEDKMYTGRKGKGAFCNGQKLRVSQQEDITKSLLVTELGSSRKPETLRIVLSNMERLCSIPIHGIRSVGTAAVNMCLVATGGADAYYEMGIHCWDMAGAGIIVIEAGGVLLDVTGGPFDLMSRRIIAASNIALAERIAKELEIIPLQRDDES
#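 Elevated IP1 in lysates lowers TR-FRET signal (665/620 ratio and 620 channel reported). Cells were CHO-M1, given carbachol (50 uM as added) plus 50mM LiCl, pH 7.4, 30 min, 37C; compounds titrated up to 46 uM; AC50 by Hill equation.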
# HPGD block: HPGD (human) dehydrogenase inhibition; purified HPGD, NADH fluorescence kinetic, PGE2 substrate; P15428; AID 894; actives 4.3% (n = 150,000); Potency, µM, for inactives: at the highest dose activity change, negative = inhibition, most hits filed as inhibitors; active means well fitted inhibition curve with a large enough effect, not every such curve was filed as active; inconclusive means small, poorly fitted or top-dose-only effect, or another doubt; inactive means no such curve, though single readings can be large or run the other way; further: potency means the concentration at half of the fitted maximal effect
# Target sequence (P15428 whole entry, looked up): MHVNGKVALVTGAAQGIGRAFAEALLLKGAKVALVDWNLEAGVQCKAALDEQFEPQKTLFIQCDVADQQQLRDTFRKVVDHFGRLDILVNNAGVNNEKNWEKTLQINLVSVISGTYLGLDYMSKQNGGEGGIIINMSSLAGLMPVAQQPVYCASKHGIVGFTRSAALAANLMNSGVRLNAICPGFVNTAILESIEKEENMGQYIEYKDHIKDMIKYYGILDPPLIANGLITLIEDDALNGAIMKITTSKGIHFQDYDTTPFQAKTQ
#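 NADH formation kinetics: reaction with 30 uM PGE2 and 1 mM NAD+ (final), 20 nM enzyme, Tris-HCl pH 8 with Tween 20, after 15 min compound preincubation at room temperature. Fluorescence change, last versus first of five reads.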
# ALDH1A1 inh: blocks purified human ALDH1A1 activity; Potency, µM (doses to about 75.3 µM), inactives show top-dose activity, negative = inhibition, most hits filed as inhibitors; P00352; Purified ALDH1A1, NADH fluorescence, propionaldehyde substrate; actives 7.3% (n = 220,000); active means well fitted inhibition curve with a large enough effect, not every such curve was filed as active; inconclusive means small, poorly fitted or top-dose-only effect, or another doubt; inactive means no such curve, though single readings can be large or run the other way;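 further: potency means the concentration at half of the fitted maximal effect; plate controls were no enzyme wells and a reference inhibitor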
# PNC inhibitor: perinucleolar compartment assembly inhibition; activity change (PNC), negative = inhibition, % at 10 µM; actives 3.1% (n = 140,000); PC3M PTB-GFP, PNC prevalence imaging, 16 h; active compounds read low; AID 2417;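 active means readout at or below -70, meaning at least 70% loss of cells showing the perinucleolar compartment, a nuclear body marking cancer cells; inconclusive means readout between -30 and a set limit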;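 further: plate controls were DMSO wells for no effect and camptothecin positive control wells for full effect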
#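 Read-out is percentage of cells bearing a perinucleolar compartment, from automated 20x imaging of fixed, Hoechst-stained PC3M PTB-GFP cells. Cells were seeded 4 h, then exposed 16 h to compound (23 nl of library stock) in duplicate plates.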
# Numbers without * were called inactive; u = inconclusive; x = no result shown; [ ] = dose if it differs, or a comment. Unless noted, the call rests on the fitted dose curve; in most records, active means well fitted curve in the direction sought with a large enough effect; inconclusive means small, poorly fitted or top-dose-only effect, or another doubt; inactive means no such curve, though single readings can be large; an effect the other way counts as inactive or inconclusive. Unless noted, on the % scale 0 is the no-effect control and ±100 the full control effect.
SMILES,IMPase Li cell,NPSR antagonist,IMPase inh,HPGD block,ALDH1A1 inh,PNC inhibitor
CCC(c1nnnn1Cc1ccco1)N(CCc1ccccc1)Cc1cc2cc(C)ccc2[nH]c1=O (configuration not stated),x,u,13.0,x,25.1µM*,-24.9
CCc1nc(C)ccc1OCC(=O)NCCCN(C)C,2.1%[38.3 µM],-19.3%[46.1 µM],-2.9,-0.4%,u,u
COC(=O)c1cccc(-c2ccc(C(c3c(C)[nH][nH]c3=O)c3c(C)[nH][nH]c3=O)o2)c1,8.6%,0.9%,x,x,6.31µM*,x
COC(=O)C1CCN(C(=O)COC(=O)c2ccc(OC)c(S(=O)(=O)N3CCCc4ccccc43)c2)CC1,13.2%,-16.8%,x,x,4.47µM*,x
CCN(CC)S(=O)(=O)c1cccc(-c2n[nH]c(=S)n2C(C)COC)c1 (configuration not stated),7.6%,-10.6%,x,x,-4.0%,x
CC1=C(C#N)C(NC(=O)c2ccccc2Cl)(C(F)(F)F)C(=O)N1 (configuration not stated),-3.3%,15.6%,3.1,0.1%,5.7%,-27.7
Cc1ccc(/C=N/Nc2cccc3cccnc23)c(O)c1,x,-13.2%[46.1 µM],5.0,x,5.2%,22.4
CC(NC(=O)/C(C#N)=C/c1ccc(Cl)c([N+](=O)[O-])c1)c1ccccc1 (configuration not stated),2.9%,u,x,3.2%,6.5%,-100.0*
S=c1nc(-c2cc(Cl)cc(Cl)c2)[nH][nH]1,x,0.7%,x,x,11.2µM*,x
COc1cccc(-c2c(C#N)c(N)nc3c2c(=O)nc2sccn23)c1,0.4%,-3.4%,x,x,6.8%,x
c1ccc(CN2CCN(c3nc(NCc4ccco4)c4ccccc4n3)CC2)cc1,46.3%[38.3 µM],10µM*,9.7,-24.7%,u,-7.0
CCN(CC)CCNC(=O)COc1ccc(OC)cc1,2.1%,x,2.8[20.6 µM],1.3%,-3.9%,x
C/C=C\C=C/C(=O)Nc1cccc(C2=NOC3(C2)C[C@@H](C(N)=O)N(C(=O)[C@H]2CCC(=O)N2)C3)c1 (some centres not stated),x,29.8%,x,x,x,x
CCOC(=O)N1CCC(N2C(=O)c3cc(C(=O)NC4CCCCC4)ccc3C2O)CC1 (configuration not stated),15.5%[38.3 µM],-12.2%[46.1 µM],1.0,-6.4%,u,26.3
COc1ccc(N=C2C(=O)Nc3c(C)cccc32)cc1,-7.5%[38.3 µM],1.9%[46.1 µM],2.1,-0.1%,14.1µM*,36.6
O=C(Nc1c2c(nn1-c1ccccc1)CSC2)c1ccc(N2C(=O)CCC2=O)cc1,1.2%,7.1%,x,x,1.2%,x
Cn1c(SCCOc2ccccc2F)nc2ccccc2c1=O,25.4%,-32.6%,x,x,-6.7%,x
CCOC(=O)c1ccc(NC(=O)CSc2nc3sc(C(=O)O)c(C)c3c(=O)[nH]2)cc1,-4.2%,8.8%,x,x,14.1µM*,x
Cc1ccc(O)c(-c2cc(C(F)(F)C(F)F)[nH]n2)c1,11.6%[38.3 µM],-9.7%[7.67 µM],4.8,15.8µM*,16.9%,-7.3
Cc1ccc(S(=O)(=O)Cn2nnnc2C(CC(C)C)N2CCN(C(=O)c3ccco3)CC2)cc1 (configuration not stated),3.5%,-0.4%,x,1.6%,u,-113.4*
Cc1cc(-c2nnc(CCC(=O)N(C)C(C)c3cccs3)o2)no1 (configuration not stated),x,2.7%,x,x,x,x
O=C(c1cnc2n(c1=O)CCS2)N(c1ccccc1)C1CCCCC1,2.6%[38.3 µM],-10.4%[46.1 µM],-5.6,-9.9%,3.4%,-106.3*
Cc1cccc(-n2ncc3c(NCCN4CCOCC4)ncnc32)c1,10µM*,u,u,-9.5%,4.6%,-21.5
O=C1CC(c2ccc3c(c2)OCO3)c2ccc(O)cc2O1 (configuration not stated),10.4%,x,x,-2.8%,8.8%,x
CCn1c(C)cc(/C=C2/SC(=S)NC2=O)c1C,11.8%,-21.2%,9.1,u,u,-22.0
SMILES,IMPase Li cell,NPSR antagonist,IMPase inh,HPGD block,ALDH1A1 inh,PNC inhibitor
C/C(CCC(C)C)=N\NC(=S)Nc1cc(S(=O)(=O)N2CCOCC2)ccc1N1CCOCC1,13.8%,-46.3%,x,x,-10.6%,x
Cc1nnc(N/N=C/c2cc([N+](=O)[O-])c(N3CCC(C)CC3)cc2N2CCC(C)CC2)n1N,51.5%[38.3 µM],10µM*,13.1,25.1µM*,7.08µM*,-29.6
COc1ccc(-c2csc(NC(=O)CSc3nc(C)nc4sc(C(=O)O)c(C)c34)n2)cc1,x,56.8%,x,x,u,x
O=S(=O)(c1c(Cl)sc(Cl)c1Br)N1CCCC1,x,34.0%,x,x,14.1µM*,x
NC(=O)c1cc[n+](CC2=C(C(=O)O)N3C(=O)[C@@H](NC(=O)[C@H](c4ccccc4)S(=O)(=O)[O-])[C@@H]3SC2)cc1,1.4%,x,2.4[20.6 µM],-6.4%,-3.3%[20.9 µM],x
COc1cc(OC)cc(C(=O)NC2CCN(Cc3nnnn3Cc3ccc(F)cc3)CC2)c1,16.3%,14.5%,x,x,-11.7%,x
c1cncc(CNc2ncn[nH]2)c1,-6.8%,14.5%,x,-7.7%,9.8%[13.5 µM],x
COc1ccc(-n2c(=S)[nH]c3c(oc4ccccc43)c2=O)cc1,6.31µM*,-46.0%,x,-26.1%,-4.4%,29.8
O=C(CN1CCN(S(=O)(=O)c2cc(Cl)ccc2Cl)CC1)Nc1ccc2c(c1)OCCO2,11.1%,-25.6%[46.1 µM],2.3,-3.6%,8.91µM*,-13.9
Cn1c(=O)c2c(nc(SCCN3CCOCC3)n2Cc2cccc3ccccc23)n(C)c1=O,5.3%[38.3 µM],-20.7%[46.1 µM],1.4,-7.3%,22.4µM*,12.8
O=S(=O)(NCc1ccco1)c1cccc(S(=O)(=O)N2CCOCC2)c1,-11.5%[38.3 µM],-5.4%[46.1 µM],-5.0[9.22 µM],-9.9%,-9.6%,12.7
CC1CCN(C(=S)c2ccc([N+](=O)[O-])cc2)CC1,3.6%,-8.0%[46.1 µM],-2.5,22.4µM*,u,-8.2
CCCC(C)NC(=O)C1CCN(S(=O)(=O)c2ccccc2)CC1 (configuration not stated),41.4%[38.3 µM],-2.4%[46.1 µM],4.3,-5.5%,6.8%,u
COC(=O)[C@@]1(Cc2ccc(OC)cc2)[C@H]2c3cc(C(=O)N(C)C)n(CCc4ccccn4)c3C[C@H]2CN1C(=O)c1ccccc1,-0.3%,x,x,-7.2%,-2.0%,x
O=C(COC(=O)c1ccc(O)cc1)Nc1ncc(Cl)cc1Cl,-0.3%,-6.7%,x,x,28.2µM*,x
COc1ccccc1-c1nn2c(C3COc4ccccc4O3)nnc2s1 (configuration not stated),31.6µM*,u,5.4,u,u,u
CCOC(=O)COc1ccc2c(=O)c(-c3ccccc3OC)coc2c1,2.2%,-14.9%,x,x,-3.9%,x
COC(=O)c1ccccc1O,-13.5%,x,x,-1.6%,-0.8%,x
CCN(C(=O)CSc1nc2cc(Cl)ccc2c(=O)n1Cc1ccco1)C1CCS(=O)(=O)C1 (configuration not stated),16.7%,-40.9%,x,x,17.8µM*,x
CN(C)c1nc(N(C)C)n(C(=O)c2ccc(F)cc2)n1,7.0%,18.2%,x,x,11.4%,x

# Screens as filed in PubChem.
